According to PubChem BioAssay (Tox21):
Several values for one entry are separate records, joined by “and”; a condition that tells them apart may be missing. Equal values may be shown once. Records with an inconclusive call do not appear. Some structures have more than one record in an assay (separate samples or runs), and their calls can disagree. Activity calls are given as the source filed them. Unless noted, the call rests on the fitted dose curve; in most records, active means well fitted curve in the direction sought with a large enough effect in the repeat runs; inconclusive means weak or mixed curves; inactive means no such curve, though single readings can be large; an effect the other way counts as inactive or inconclusive.

Legend:
[1] = qHTS assay to test for compound auto fluorescence at 535 nm (green) in HEK293 cells (AID 720680); conditions: green autofluorescence 485/535 nm; series mostly up to 91.3 µM
[2] = qHTS assay to test for compound auto fluorescence at 460 nm (blue) in HEK293 cell free culture (AID 720681); conditions: cell-free medium, autofluorescence 405/460 nm (blue); series mostly up to 91.3 µM
Outline: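 Blue fluorescence (Ex 405/Em 460 nm, triamterene-equivalent) was read immediately after pin transfer of compound or DMSO into medium (DMEM, 10% FBS) without cells.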

[3] = qHTS assay to test for compound auto fluorescence at 535 nm (green) in HEK293 cell free culture (AID 720682); conditions: cell-free medium, green autofluorescence 485/535 nm, stronger effect = higher value; series mostly up to 91.3 µM
Outline: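 Green-channel intensity (Ex/Em 485/535 nm) was recorded from compound-treated wells containing only DMEM with 10% FBS. Fluorescein provided the equivalency standard.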

[4] = qHTS assay to test for compound auto fluorescence at 590 nm (red) in HEK293 cell free culture (AID 720683); conditions: cell-free medium autofluorescence, Ex540/Em590 red; series mostly up to 91.3 µM
Outline: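 Red-channel autofluorescence of compounds in culture medium (DMEM, 10% FBS), no cells, measured at 540/590 nm. Rose Bengal sodium is the reference fluorophore for equivalence.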

[5] = qHTS assay to test for compound auto fluorescence at 590 nm (red) in HepG2 cell free culture (AID 720684); conditions: cell-free medium autofluorescence, red 540/590 nm; series mostly up to 91.3 µM
Outline: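 No cells present: MEM + 10% FBS only. Compound pinned in, red label read (540/590 nm). Activity = fluorescence equivalent to Rose Bengal sodium.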

[6] = qHTS assay to test for compound auto fluorescence at 460 nm (blue) in HepG2 cell free culture (AID 720685); conditions: Cell-free culture medium, blue autofluorescence 405/460 nm; series mostly up to 91.3 µM
Outline: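 Cell-free plates of MEM plus 10% FBS received 23 nL compound or DMSO vehicle; blue-channel (405/460 nm) intensity scored against triamterene as reference fluorophore.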

[7] = qHTS assay to test for compound auto fluorescence at 535 nm (green) in HepG2 cell free culture (AID 720686); conditions: Cell-free medium, green autofluorescence 485/535 nm; series mostly up to 91.3 µM
[8] = qHTS assay to test for compound auto fluorescence at 460 nm (blue) in HepG2 cells (AID 720687); conditions: autofluorescence 405/460 nm, 1 h; series mostly up to 91.3 µM
Outline: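 Blue-channel autofluorescence (Ex/Em 405/460 nm, triamterene-equivalent) was measured after 1 hr compound exposure at 37 C, 5% CO2. Cells were HepG2, plated overnight at 37 C in MEM plus 10% FBS.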

[9] = biological target: Glucocorticoid receptor (Homo sapiens) (UniProt P04150); test: qHTS assay to identify small molecule agonists of the glucocorticoid receptor (GR) signaling pathway (AID 720691; active means well fitted activation curve with a large enough effect in the signal ratio in the repeat runs, not every such curve was filed as active; the % refers to the signal ratio); conditions: GR-bla HeLa, beta-lactamase reporter ratio, 18 h; activation: at 62.4 µM (top of the series)
Outline: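 Compounds in DMSO, alongside positive controls, were added to GR-bla HeLa reporter cells and incubated 18 h at 37 C; GRE-driven beta-lactamase was detected by fluorescence after 2 h with FRET substrate at room temperature.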

[10] = biological target: Glucocorticoid receptor (Homo sapiens) (UniProt P04150); test: qHTS assay to identify small molecule antagonists of the glucocorticoid receptor (GR) signaling pathway (AID 720692; active means well fitted inhibition curve with a large enough effect in the signal ratio in the repeat runs, not every such curve was filed as active; the % refers to the signal ratio; further: potency means the concentration at half of the fitted maximal effect); conditions: GR-bla HeLa, beta-lactamase FRET ratio, dexamethasone-stimulated, 18 h; series mostly up to 58.5 µM
Outline: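 In a 1536-well cell format, compounds were added 4 h after seeding GR-bla HeLa cells, together with dexamethasone at 5 nM final; reporter activity was measured by FRET-substrate fluorescence following 18 h at 37 C.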

[11] = qHTS assay for identifying genotoxic compounds that show differential cytotoxicity against isogenic chicken DT40 cell lines with known DNA damage response pathways - wild type cell line (AID 743012); conditions: DT40 wild type chicken cells viability, CellTiter-Glo, 40 h; series mostly up to 68.4 µM; further: nearly all actives have a fitted effect of over 60% in size; further: potency means the concentration at half of the fitted maximal effect
Outline: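 Viability of DNA repair-proficient chicken DT40 cells was assessed by CellTiter-Glo luminescence following 40 h compound exposure at 37 C/5% CO2.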

[12] = qHTS assay for identifying genotoxic compounds that show differential cytotoxicity against isogenic chicken DT40 cell lines with known DNA damage response pathways - Rad54/Ku70 mutant cell line (AID 743015); conditions: DT40 Rad54/Ku70 mutant viability, CellTiter-Glo, 40 h; series mostly up to 66.8 µM; further: nearly all actives have a fitted effect of over 60% in size; further: potency means the concentration at half of the fitted maximal effect
[13] = qHTS assay to identify small molecule antagonists of the androgen receptor (AR) signaling pathway - cell viability counter screen (AID 743033; further: nearly all actives have a fitted effect of over 45% in size; further: potency means the concentration at half of the fitted maximal effect); conditions: AR-bla HEK293 viability, CellTiter-Glo luminescence, 16 h; series mostly up to 58.5 µM
[14] = qHTS assay for identifying genotoxic compounds that show differential cytotoxicity against isogenic chicken DT40 cell lines with known DNA damage response pathways - Rev3 mutant cell line (AID 743014); conditions: chicken DT40 Rev3-/- viability, CellTiter-Glo, 40 h; series mostly up to 68.4 µM; further: nearly all actives have a fitted effect of over 55% in size; further: potency means the concentration at half of the fitted maximal effect
[15] = biological target: Androgen receptor (Homo sapiens) (UniProt P10275); test: qHTS assay to identify small molecule agonists of the androgen receptor (AR) signaling pathway (AID 743036; active means well fitted activation curve with a large enough effect in the signal ratio in the repeat runs, with a control signal flat, not every such curve was filed as active; the % refers to the signal ratio); conditions: HEK293 AR-UAS-bla GripTite, beta-lactamase FRET ratio, 16 h; series mostly up to 62.4 µM
Outline: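 Cell-based FRET reporter assay: HEK293 line with a UAS-beta-lactamase construct, compounds added in DMSO, 16 h exposure at 37C, then 2 h substrate step at room temperature and fluorescence intensity read.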

[16] = biological target: Androgen receptor (Homo sapiens) (UniProt P10275); test: qHTS assay to identify small molecule agonists of the androgen receptor (AR) signaling pathway using the MDA cell line (AID 743040; further: nearly all actives have a fitted effect of over 20% in size); conditions: MDA-kb2 AR-luc cells, MMTV luciferase, 16 h, stronger effect = higher value; series mostly up to 70.3 µM
Outline: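 Stable MMTV-luciferase reporter in MDA-kb2 cells; note the promoter carries GR as well as AR response elements. 16 h compound treatment, 37C, 0% CO2; ONE-Glo luminescence endpoint.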

[17] = qHTS assay to identify small molecule antagonists of the androgen receptor (AR) signaling pathway using the MDA cell line - cell viability counter screen (AID 743041; further: nearly all actives have a fitted effect of over 45% in size); conditions: MDA-kb2 viability, CellTiter-Fluor, 16 h, cells co-treated with R1881 androgen agonist; series mostly up to 70.3 µM
Outline: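 Using the breast carcinoma line MDA-kb2 AR-luc, test chemicals were co-incubated with R1881 for 16 h; CellTiter-Fluor reagent, added at 15.5 h, provided a fluorescence measure of live cells.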

[18] = biological target: Androgen receptor (Homo sapiens) (UniProt P10275); test: qHTS assay to identify small molecule antagonists of the androgen receptor (AR) signaling pathway using the MDA cell line (AID 743042; further: nearly all actives have a fitted effect of over 55% in size); conditions: MDA-kb2 AR-luc, MMTV luciferase, R1881 antagonist, 16 h; series mostly up to 70.3 µM
Outline: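 Antagonist mode: compounds plus R1881 agonist added to MDA-kb2 AR-luc cells, incubated 16 h at 37C. Luciferase reporter luminescence quantified, with multiplexed CellTiter-Fluor readout for cell viability.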

[19] = qHTS assay to identify small molecule antagonists of the glucocorticoid receptor (GR) signaling pathway - cell viability counter screen (AID 720693); conditions: GR-bla HeLa viability, CellTiter-Glo luminescence, 18 h, with 5 nM dexamethasone present; series mostly up to 58.5 µM; further: nearly all actives have a fitted effect of over 55% in size; further: potency means the concentration at half of the fitted maximal effect
[20] = biological target: Androgen receptor (Homo sapiens) (UniProt P10275); test: qHTS assay to identify small molecule antagonists of the androgen receptor (AR) signaling pathway (AID 743035; active means well fitted inhibition curve with a large enough effect in the signal ratio in the repeat runs, not every such curve was filed as active; the % refers to the signal ratio); conditions: HEK293 AR-UAS-bla, R1881-stimulated, beta-lactamase FRET, 16 h; series mostly up to 58.5 µM
Outline: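 Reporter HEK293 cells were exposed to compounds and R1881 overnight (16 h, 37C); beta-lactamase activity was then quantified by FRET fluorescence.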

Measured: Potency

Androgen receptor (Homo sapiens), sequence (P10275 whole entry, looked up): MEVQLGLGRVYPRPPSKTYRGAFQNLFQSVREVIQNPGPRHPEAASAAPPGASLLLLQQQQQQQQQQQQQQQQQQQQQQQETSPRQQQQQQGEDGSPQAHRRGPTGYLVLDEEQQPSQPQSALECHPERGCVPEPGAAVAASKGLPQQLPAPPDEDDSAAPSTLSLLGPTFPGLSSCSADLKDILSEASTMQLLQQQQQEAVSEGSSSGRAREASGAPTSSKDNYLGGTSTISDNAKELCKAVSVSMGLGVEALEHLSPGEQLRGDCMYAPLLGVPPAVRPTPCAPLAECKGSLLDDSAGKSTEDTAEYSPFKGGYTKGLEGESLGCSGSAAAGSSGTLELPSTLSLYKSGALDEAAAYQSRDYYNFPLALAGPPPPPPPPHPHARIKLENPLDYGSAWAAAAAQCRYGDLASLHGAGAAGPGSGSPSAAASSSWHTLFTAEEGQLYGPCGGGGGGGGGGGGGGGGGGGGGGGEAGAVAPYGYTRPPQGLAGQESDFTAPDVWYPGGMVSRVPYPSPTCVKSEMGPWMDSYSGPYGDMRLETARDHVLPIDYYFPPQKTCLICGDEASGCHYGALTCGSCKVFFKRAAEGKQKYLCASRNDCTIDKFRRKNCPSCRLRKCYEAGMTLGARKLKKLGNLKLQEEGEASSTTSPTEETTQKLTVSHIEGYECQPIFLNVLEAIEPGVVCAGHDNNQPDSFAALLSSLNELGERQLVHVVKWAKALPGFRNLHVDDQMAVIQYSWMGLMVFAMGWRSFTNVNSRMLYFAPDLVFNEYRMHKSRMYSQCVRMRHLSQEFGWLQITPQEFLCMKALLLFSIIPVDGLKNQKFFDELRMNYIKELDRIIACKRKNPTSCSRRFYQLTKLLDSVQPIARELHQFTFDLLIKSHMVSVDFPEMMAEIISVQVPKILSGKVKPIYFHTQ
Glucocorticoid receptor (Homo sapiens), sequence (P04150 whole entry, looked up): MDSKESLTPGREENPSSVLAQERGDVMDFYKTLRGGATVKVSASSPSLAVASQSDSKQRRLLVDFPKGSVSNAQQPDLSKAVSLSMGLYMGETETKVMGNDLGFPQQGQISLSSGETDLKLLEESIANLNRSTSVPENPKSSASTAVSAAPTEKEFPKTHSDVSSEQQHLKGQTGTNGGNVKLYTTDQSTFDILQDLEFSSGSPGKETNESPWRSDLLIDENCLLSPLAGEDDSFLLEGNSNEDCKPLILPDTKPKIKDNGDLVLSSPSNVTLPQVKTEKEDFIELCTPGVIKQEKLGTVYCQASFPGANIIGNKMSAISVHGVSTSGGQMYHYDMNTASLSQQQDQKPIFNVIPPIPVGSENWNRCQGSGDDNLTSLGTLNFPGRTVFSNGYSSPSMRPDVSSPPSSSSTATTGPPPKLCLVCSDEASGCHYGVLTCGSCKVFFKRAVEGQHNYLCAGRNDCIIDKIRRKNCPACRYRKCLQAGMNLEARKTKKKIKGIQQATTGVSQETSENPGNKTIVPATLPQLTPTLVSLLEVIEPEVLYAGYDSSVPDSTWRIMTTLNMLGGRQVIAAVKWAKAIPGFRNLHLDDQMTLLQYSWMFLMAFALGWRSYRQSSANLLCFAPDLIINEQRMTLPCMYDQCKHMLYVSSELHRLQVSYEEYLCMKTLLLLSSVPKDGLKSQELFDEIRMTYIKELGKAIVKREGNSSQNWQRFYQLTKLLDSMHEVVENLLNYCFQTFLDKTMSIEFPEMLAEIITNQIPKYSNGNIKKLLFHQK

Nc1cc(Cl)ccc1Cl
not listed: [14] | [15] | [16] | [17] | [18] | [19] | [20]
inactive: all other assays above

CCCCCCCc1ccc(O)cc1
active: [11] 21.7 µM | [14] 19.3 µM | [12] 19.3 µM
not listed: [10] | [19] | [20]
inactive: all other assays above

COP(=S)(OC)Oc1ccc([N+](=O)[O-])c(C)c1
not listed: [10] | [11] | [14] | [15] | [16] | [17] | [18] | [20]
inactive: all other assays above

COC(=O)/C=C(\C)OP(=O)(OC)OC
active: [14] 24.3 µM
not listed: [10] | [15] | [16] | [18] | [20]
inactive: all other assays above

c1ccc(Nc2ccc(Nc3ccccc3)cc2)cc1
active: [14] 21.6 µM | [12] 24.2 µM
not listed: [10] | [11] | [13] | [15] | [16] | [18] | [20]
inactive: all other assays above

CC(C)=CC1C(C(=O)OC(C#N)c2cccc(Oc3ccccc3)c2)C1(C)C (centres undefined)
not listed: [10] | [17]
inactive: all other assays above

Brc1cccc(-c2ccccc2)c1
not listed: [9] | [15] | [16] | [18] | [20]
inactive: all other assays above

O=S(=O)(O)F
not listed: [9] | [10] | [15] | [16] | [17] | [18] | [20]
inactive: all other assays above

S=C=NCCc1ccccc1
not listed: [10] | [14] | [15] | [19]
inactive: all other assays above

C[C@]12C/C(=C/O)C(=O)C[C@@H]1CC[C@@H]1[C@@H]2CC[C@@]2(C)[C@H]1CC[C@]2(C)O
active: [19] 49.4 µM | [11] 29.8 µM | [14] 49 µM | [12] 13.3 µM and 15.5 µM
inactive and 44.1 µM (active): [13]
not listed: [10] | [15] | [16] | [17] | [18] | [20]
inactive: all other assays above

CCC1COC(Cn2cncn2)(c2ccc(Cl)cc2Cl)O1 (centres undefined)
active: [11] 15.4 µM | [14] 9.69 µM | [12] 19.3 µM
not listed: [15] | [16] | [17] | [18] | [19] | [20]
inactive: all other assays above

CCOP(=S)(OCC)Oc1cc(C)nc(N(CC)CC)n1
active: [11] 27.3 µM | [14] 27.3 µM | [12] 27.3 µM
not listed: [10] | [13]
inactive: all other assays above

N#Cc1c[nH]cc1-c1cccc2c1OC(F)(F)O2
active: [10] 9.77 µM | [11] 13.7 µM | [12] 13.7 µM
inactive: [1] | [2] | [3] | [4] | [5] | [6] | [7] | [8]

C=CCOC(=O)c1ccccc1N
not listed: [10]
inactive: all other assays above

CSC(=O)c1c(C(F)F)nc(C(F)(F)F)c(C(=O)SC)c1CC(C)C
active: [11] 34.2 µM | [14] 27.1 µM | [12] 30.5 µM
not listed: [10] | [15] | [16] | [17] | [18] | [19] | [20]
inactive: all other assays above

C=CC(=C)C
active: [11] 27.3 µM | [14] 21.7 µM | [12] 24.3 µM
not listed: [9] | [10] | [15] | [16] | [17] | [18] | [20]
inactive: all other assays above
